Each structure is given as a SMILES string. Compounds without any hit were thinned out: in the full panel of roughly 83,000, 20% have a hit.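 Compound tested at a single concentration for 48 hours in 96-well plates; a percent growth value below 10 was scored as active.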 A number with no mark means an inactive call. Activity calls are given as the source filed them.

Drawing on PubChem BioAssay (NCI), this text covers growth for 12 compounds.

Test systems include HCT-15 colon; HT29 colon; SNB-75 CNS; SNB-19 CNS; U251 CNS; PC-3 prostate; SK-MEL-5 melanoma; UACC-62 melanoma; LOX IMVI melanoma; SK-MEL-28 melanoma.
Common to all, as to assay: NCI-60 one-dose screen, 48 h (100 = growth as untreated, 0 = no growth, -100 = all killed)
Common to all, as to settings: 10 µM unless noted

Turning to `O=C(CCc1nnc2sc(-c3ccccc3)nn12)c1nc2ccccc2[nH]1`, the growth in the assay on HCT-15 colon is 98.5%; with HT29 colon, 62.1%; in the assay on SNB-75 CNS, 83.9%; in the assay on SNB-19 CNS, 104%; in the assay with U251 CNS, 88.7%; with PC-3 prostate, 85.7%. The growth in the assay on SK-MEL-5 melanoma is 92.4%; with UACC-62 melanoma it was 102%; in the assay with LOX IMVI melanoma, 88.3%; with SK-MEL-28 melanoma it was 103%.

In the case of `O=C(c1cnn2c1NC(c1ccc(F)cc1)C2)N1CCCCC1` (stereo not given), the growth was 102% in the assay with HCT-15 colon; 103% with HT29 colon; 84.8% with SNB-75 CNS; 100% in the assay with SNB-19 CNS; 97.1% in the assay on U251 CNS; 96.9% in the assay on PC-3 prostate. Also, the growth in the assay on SK-MEL-5 melanoma was 97.8%; in the assay with UACC-62 melanoma it was 101%; in the assay on LOX IMVI melanoma it was 103%; in the assay with SK-MEL-28 melanoma, 103%.

For the compound `COc1ccc(Cn2c(Br)c3c(c2-c2cc(OC)c(OC)c(OC)c2)CCc2sc(N)nc2-3)cc1`, the growth with HCT-15 colon is 18.8%; in the assay with HT29 colon, -12.4% (active); with SNB-75 CNS it was -0.745% (active); in the assay with SNB-19 CNS it was 55.4%; in the assay with U251 CNS it was 21.8%; with PC-3 prostate, 28.8%. Besides, the growth is 10.1% in the assay on SK-MEL-5 melanoma, 25.5% in the assay on UACC-62 melanoma, 33.5% in the assay with LOX IMVI melanoma and 33.9% in the assay on SK-MEL-28 melanoma.

For `Cc1ccc(C2SCC(=O)N2NC(=O)c2[nH]c3ccc(F)cc3c2-c2ccccc2)cc1` (stereo not given), the growth was 89.8% with HCT-15 colon; 74.4% in the assay on HT29 colon; 71.4% in the assay on SNB-75 CNS; 88.5% in the assay on SNB-19 CNS; 81% with U251 CNS; 59.9% in the assay with PC-3 prostate. For the same compound, the growth is 89.6% with SK-MEL-5 melanoma, 78.1% with UACC-62 melanoma, 91.2% with LOX IMVI melanoma and 97.5% in the assay on SK-MEL-28 melanoma.

Turning to `Cc1c(C(=O)Nc2nc(-c3ccccc3)cs2)nnn1-c1cccc2ccccc12`, the growth in the assay on HCT-15 colon is 57.9% [50 µM]; in the assay with HT29 colon, 64.3% [50 µM]; in the assay on SNB-75 CNS, 80.6% [50 µM]; in the assay on SNB-19 CNS, 72.3% [50 µM]; in the assay on U251 CNS, 72.7% [50 µM]; in the assay on PC-3 prostate, 53.8% [50 µM]. Besides, the growth with SK-MEL-5 melanoma was -2.94% [50 µM] (active); in the assay with UACC-62 melanoma, 49.2% [50 µM]; in the assay with LOX IMVI melanoma, 43.4% [50 µM]; in the assay on SK-MEL-28 melanoma, 69.9% [50 µM].

In the case of `COc1ccc(/C=N/OCC(O)CNCc2ccccc2)cc1OC1CCCC1` (stereo not given), the growth was 102% in the assay on HCT-15 colon; 104% in the assay on HT29 colon; 77.9% with SNB-75 CNS; 95.2% in the assay with SNB-19 CNS; 99.6% in the assay on U251 CNS; 86.7% in the assay on PC-3 prostate. Besides, the growth with SK-MEL-5 melanoma was 93.3%; in the assay with UACC-62 melanoma, 98.3%; in the assay with LOX IMVI melanoma it was 91.4%; in the assay on SK-MEL-28 melanoma, 109%.

As for `O=C(NC1CC1)c1cc2n(n1)CC(c1ccccc1)N2` (stereo not given), the growth with HCT-15 colon was 95.3%; in the assay with HT29 colon, 107%; in the assay with SNB-75 CNS, 91.2%; in the assay with SNB-19 CNS, 100%; in the assay with U251 CNS it was 102%; in the assay with PC-3 prostate, 98.8%. Besides, the growth is 99.4% with SK-MEL-5 melanoma, 88.4% in the assay with UACC-62 melanoma, 98.3% with LOX IMVI melanoma and 107% in the assay on SK-MEL-28 melanoma.

Regarding `CC(C)N1CCN(c2ccc(OC[C@H]3CO[C@](Cn4cncn4)(c4ccc(Cl)cc4Cl)O3)cc2)CC1`, the growth with HCT-15 colon was 62.3%; in the assay with HT29 colon, 21.5%; in the assay with SNB-75 CNS, 89.7%; in the assay on SNB-19 CNS it was 97.7%; with U251 CNS, 73.8%; in the assay on PC-3 prostate, 73.9%. Further, the growth was 47.9% in the assay with SK-MEL-5 melanoma, 71.6% in the assay on UACC-62 melanoma, 86.5% with LOX IMVI melanoma and 63.2% in the assay on SK-MEL-28 melanoma.

Take `O=C1/C(=C/c2ccccc2F)CNC/C1=C\c1ccccc1F`: the growth is -0.826% (active) with HCT-15 colon; -35.4% (active) in the assay with HT29 colon; 32.5% with SNB-75 CNS; 3.94% (active) in the assay on SNB-19 CNS; -85.3% (active) with U251 CNS; 4.63% (active) in the assay with PC-3 prostate. Moreover, the growth with SK-MEL-5 melanoma was -88.4% (active); with UACC-62 melanoma, -58.3% (active); in the assay with LOX IMVI melanoma, -83.5% (active); in the assay with SK-MEL-28 melanoma it was -91.1% (active).

Regarding `O=S(=O)(Nc1ccc(Cl)c(Cl)c1)c1ccc(-c2cnc(C3CC3)o2)cc1`, the growth is 23.9% in the assay on HCT-15 colon; 10.2% with HT29 colon; -3.4% (active) in the assay with SNB-75 CNS; 30.9% in the assay on SNB-19 CNS; 22.1% in the assay with U251 CNS; 14.2% in the assay on PC-3 prostate. Also, the growth in the assay with SK-MEL-5 melanoma is 25%; in the assay with UACC-62 melanoma, 26.8%; in the assay with LOX IMVI melanoma, 45.6%; in the assay on SK-MEL-28 melanoma, 58.3%.

Regarding `CCN(CC)c1ccc(/C=C(\C#N)c2cc3ccccc3[nH]2)cc1`, the growth in the assay with HCT-15 colon is 29.7%; in the assay with HT29 colon, 13.7%; with SNB-75 CNS, 55.2%; with SNB-19 CNS, 72.9%; with U251 CNS it was 41.7%; in the assay on PC-3 prostate, 77%. For the same compound, the growth in the assay with SK-MEL-5 melanoma was 52.1%; in the assay on UACC-62 melanoma it was 64%; in the assay with LOX IMVI melanoma it was 29.7%; in the assay with SK-MEL-28 melanoma, 67.1%.

On to `O=c1onc(-c2ccccc2)c2ccccc12`, for which the growth in the assay with HCT-15 colon is 115%; with HT29 colon it was 109%; with SNB-75 CNS, 109%; with SNB-19 CNS it was 104%; in the assay on U251 CNS it was 98.7%; with PC-3 prostate it was 102%. For the same compound, the growth in the assay on SK-MEL-5 melanoma was 103%; in the assay with UACC-62 melanoma, 103%; with LOX IMVI melanoma it was 97.5%; in the assay on SK-MEL-28 melanoma, 103%.
